Measurements published in PubChem BioAssay (EPA / NIEHS).
Inconclusive results are not listed. The source made the active and inactive calls. Rule for the calls, unless noted: active = hit-call score of the fitted dose curve at least 0.9, where 1 is the maximum; inconclusive = response in the unintended direction; inactive = score below 0.9.

What was measured:
[1] = molecular target: Nucleoli Translocation, AR (gene 367) (UniProt P10275); test: UPITT_HCI_U2OS_AR_TIF2_Nucleoli_Antagonist: University of Pittsburgh U2OS Androgen Receptor-Transcriptional Intermediary Factor 2 (AR-TIF2) Antagonism High Content Imaging Assay for Nucleoli Translocation (AID 2283997)
Chain of Nucleoli Translocation, AR (gene 367) (P10275 whole entry, looked up): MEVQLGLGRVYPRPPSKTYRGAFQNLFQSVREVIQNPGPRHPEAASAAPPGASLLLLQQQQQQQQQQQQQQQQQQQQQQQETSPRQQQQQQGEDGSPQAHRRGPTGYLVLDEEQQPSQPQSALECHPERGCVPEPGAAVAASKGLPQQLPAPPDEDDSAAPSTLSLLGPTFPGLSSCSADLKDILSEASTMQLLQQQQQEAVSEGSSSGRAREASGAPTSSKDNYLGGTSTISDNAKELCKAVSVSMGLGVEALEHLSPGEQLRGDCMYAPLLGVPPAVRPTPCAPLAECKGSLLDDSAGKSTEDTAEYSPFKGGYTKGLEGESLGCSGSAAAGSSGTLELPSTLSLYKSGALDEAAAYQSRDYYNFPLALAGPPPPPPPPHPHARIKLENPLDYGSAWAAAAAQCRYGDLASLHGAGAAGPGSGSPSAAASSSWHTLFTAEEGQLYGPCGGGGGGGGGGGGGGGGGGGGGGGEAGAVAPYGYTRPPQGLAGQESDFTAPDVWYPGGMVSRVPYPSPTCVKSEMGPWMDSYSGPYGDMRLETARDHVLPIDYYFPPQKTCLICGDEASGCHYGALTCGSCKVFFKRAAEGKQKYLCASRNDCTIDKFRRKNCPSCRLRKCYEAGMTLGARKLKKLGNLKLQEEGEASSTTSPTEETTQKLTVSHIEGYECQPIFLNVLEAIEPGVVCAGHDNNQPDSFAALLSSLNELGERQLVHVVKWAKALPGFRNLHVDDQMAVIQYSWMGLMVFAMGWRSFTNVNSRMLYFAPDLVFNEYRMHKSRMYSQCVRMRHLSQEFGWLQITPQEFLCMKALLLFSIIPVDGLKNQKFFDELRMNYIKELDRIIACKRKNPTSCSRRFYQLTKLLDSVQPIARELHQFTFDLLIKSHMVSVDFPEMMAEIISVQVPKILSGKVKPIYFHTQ
Method in brief: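 U2OS cells co-expressing red-fluorescent-tagged human AR and green-fluorescent-tagged TIF2, imaged by high-content microscopy for nucleolar red fluorescence. Antagonist mode against DHT; primary screen at 20 uM final (0.2% DMSO).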

[2] = molecular target: Nucleoli Translocation, AR (gene 367) (UniProt P10275); test: UPITT_HCI_U2OS_AR_TIF2_Nucleoli_Agonist: University of Pittsburgh U2OS Androgen Receptor-Transcriptional Intermediary Factor 2 (AR-TIF2) Agonism High Content Imaging Assay for Nucleoli Translocation (AID 2283998)
Method in brief: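 U2OS cells expressing RFP-tagged human AR and GFP-tagged TIF2; red fluorescence in nucleoli quantified by high-content imaging. Primary screen at 20 uM final (0.2% DMSO); concentration-response 0.195–50 uM (0.5% DMSO), fitted upward versus DMSO.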

[3] = molecular target: Ratio of Nucleoli Translocation and Cytoplasm, AR (gene 367) (UniProt P10275); test: UPITT_HCI_U2OS_AR_TIF2_Nucleoli_Cytoplasm_Ratio_Antagonist: University of Pittsburgh U2OS Androgen Receptor-Transcriptional Intermediary Factor 2 (AR-TIF2) Antagonism High Content Imaging Assay for Ratio of Nucleoli Translocation and Cytoplasm (AID 2283999);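 note: antagonists lower the DHT-driven ratio of nucleolar to cytoplasmic red signal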
Chain of Ratio of Nucleoli Translocation and Cytoplasm, AR (gene 367) (P10275 whole entry, looked up): as above
Method in brief: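 U2OS cells expressing RFP-tagged human AR and GFP-tagged TIF2; compounds tested at 20 uM final (0.2% DMSO) in primary screen, 0.195–50 uM (0.5% DMSO) for concentration response. Readout: nucleolar-to-cytoplasmic red fluorescence ratio by high-content imaging, fitted relative to DHT.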

[4] = molecular target: Ratio of Nucleoli Translocation and Cytoplasm, AR (gene 367) (UniProt P10275); test: UPITT_HCI_U2OS_AR_TIF2_Nucleoli_Cytoplasm_Ratio_Agonist: University of Pittsburgh U2OS Androgen Receptor-Transcriptional Intermediary Factor 2 (AR-TIF2) Agonism High Content Imaging Assay for Ratio of Nucleoli Translocation and Cytoplasm (AID 2284000);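 note: hits raise the red nucleolar to cytoplasm ratio above vehicle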
Method in brief: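 U2OS cells expressing RFP-tagged human AR and GFP-tagged TIF2; high-content imaging ratio of nucleolar to cytoplasmic red fluorescence, fitted as gain of signal vs DMSO. Single point at 20 uM final (0.2% DMSO); concentration-response 0.195-50 uM final (0.5% DMSO).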

[5] = CCTE_Harrill_HTTr_Viability_MCF7: CCTE's 6-hour Cell Viability Assessment for the High-Throughput Transcriptomics (HTTr) Platform, in MCF-7 cells cultured in DMEM + 10% fetal bovine serum, Harrill Lab (AID 2284010; active = hit-call score of the fitted dose curve at least 0.9, where 1 is the maximum; inactive = score below 0.9)
Method in brief: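 Membrane integrity was scored by high-content imaging of propidium iodide dye exclusion after a 6 h exposure across an eight-point dilution series. Data were fitted bidirectionally relative to DMSO as negative control and baseline.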

[6] = CCTE_Harrill_HTTr_Apoptosis_MCF7: CCTE's 6-hour Apoptosis Assessment for the High-Throughput Transcriptomics (HTTr) Platform, in MCF-7 cells cultured in DMEM + 10% fetal bovine serum, Harrill Lab (AID 2284011; active = hit-call score of the fitted dose curve at least 0.9, where 1 is the maximum; inactive = score below 0.9)
Method in brief: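 MCF-7 cells in DMEM + 10% FBS exposed 6 h to chemicals over an eight-point dilution series. Caspase-3/7 activation imaged by high-content CellEvent Green staining; fitted bidirectionally versus DMSO.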

Measured: outcome

ClC1=C(Cl)[C@]2(Cl)[C@H]3[C@H]([C@H](Cl)C(Cl)[C@@H]3Cl)[C@@]1(Cl)C2(Cl)Cl (stereo partly specified)
inactive: all assays above
